# Screening data: PubChem BioAssay, National Center for Advancing Translational Sciences (NCATS)
# In the library only some 7.6% were active in any assay of this set; here they are far more common.
# KCNH2 3.1 block = qHTS for Inhibitors of KCHN2 3.1: Mutant qHTS; AID 720553, 2013; Potassium voltage-gated channel subfamily H member 2, brain isoform KCNH2 3.1 (human); activity change, % (tested at about 1.8 µM); hit rate 0.95% among 340,000; U2OS KCNH2 3.1, thallium flux FluxOr; active compounds read low;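 active = maximum activity change below -70%; inconclusive = maximum activity change from -70% to -50%; inactive = maximum activity change above -50%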;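 also: thallium influx rate constant from kinetic fluorescence after stimulation buffer; % is scaled to controls: 0 for no effect and ±100 for the full control effect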
#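 Normalized rate constant (relative to positive and negative DMSO controls) derived from a 2 min kinetic fluorescence read after stimulation; U2OS cells expressing the 3.1 isoform via virus at 1.77 x 10^8 /mL.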
# SW480 rereplic = A quantitative high throughput screen for small molecules that induce DNA re-replication in SW480 colon adenocarcinoma cells; SW480 DNA re-replication, Hoechst DNA content imaging, 48 h; Potency, µM (top dose mostly 46.1 µM), without a hit: at the highest dose re-replication activation, actives largely listed as activators; hit rate 1.8% among 340,000; also: potency is read from the fitted curve at half-maximal effect; % of control where 0% means no effect; nearly all actives have a fitted effect of over 55% in size
#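 Readout is total intensity of Hoechst-stained nuclei, excited at 405 nm and collected at 500-530 nm. Compound treatment lasted 48 hr at 37 C in 5% CO2 before staining.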
# MCF10A rerep = A quantitative high throughput screen for small molecules that induce DNA re-replication in MCF 10a normal breast cells; MCF 10A DNA re-replication, Hoechst nuclear intensity, 48 h; Potency, µM (series often up to 46.1 µM), for the others: top-dose activity, positive = re-replication, usual class: activators; hit rate 2.9% among 350,000; also: potency is read from the fitted curve at half-maximal effect; % of control where 0% means no effect; nearly all actives have a fitted effect of over 50% in size
# KB-V1 MDR tox = qHTS assay for MDR1-selective chemotherapeutics: Primary screen using the drug-selected MDR subline cells KB-V1 | hit rate 3.4% among 400,000 | KB-V1 MDR cells viability, CellTiter-Glo, 72 h | Potency, µM (series often up to 46.1 µM), hits mostly cytotoxic | AID 1347076, 2019; also: potency is read from the fitted curve at half-maximal effect; % is scaled to controls: 0 for no effect and ±100 for the full control effect; nearly all actives have a fitted effect of over 60% in size
#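 Following 72 h at 37 degrees C with compound, KB-V1 cell viability was read by CellTiter-Glo luminescence, medium being phenol-red-free DMEM plus 10% FBS; concentration-response parameters came from normalized, curve-fitted qHTS data.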
# KB-3-1 tox = qHTS assay for MDR1-selective chemotherapeutics: Primary screen using the parental adenocarcinoma cell KB-3-1; hit rate 1.4% among 400,000; KB-3-1 viability, CellTiter-Glo ATP luminescence, 72 h; Potency, µM (titrated, usually from 46.1 µM), usual class: cytotoxic; AID 1347075, 2019; also: potency is read from the fitted curve at half-maximal effect; % is scaled to controls: 0 for no effect and ±100 for the full control effect; nearly all actives have a fitted effect of over 60% in size
#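 Cytotoxicity in the drug-sensitive parental line KB-3-1 was scored as loss of CellTiter-Glo luminescence following 72 h incubation with compound. Values come from curve fitting of normalized concentration-response data.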
# hERG WT inh = qHTS for Inhibitors of KCHN2 3.1: Wildtype qHTS; AID 720551, 2013; Voltage-gated inwardly rectifying potassium channel KCNH2 (Homo sapiens), Q12809; hit rate 0.37% among 340,000; activity change, % at 1.84 µM; U2OS, BacMam KCNH2, thallium flux FluxOr; active compounds read low;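 active = maximum activity change below -70%; inconclusive = maximum activity change between -70% and -50%; inactive = maximum activity change above -50%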; also: % is scaled to controls: 0 for no effect and ±100 for the full control effect
#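 U2OS cells were transduced with wild-type KCNH2 virus (2.03 x 10^8 / mL) for 4 h at room temperature, then cultured overnight at 37 C. Thallium flux was read with FluxOr dye. Rate constants were normalized to DMSO controls.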
# * marks the source's active call; other numbers are inactive results; i = inactive; ? = inconclusive; . = no result shown; [ ] = dose if it differs, or a comment. Unless noted, calls follow the shape of the dose curve; as a rule, active = well fitted curve in the direction sought with a large enough effect; inconclusive = small, poorly fitted or top-dose-only effect, or another doubt; inactive = no such curve, though single readings can be large; an effect the other way counts as inactive or inconclusive.
SMILES,KCNH2 3.1 block,SW480 rereplic,MCF10A rerep,KB-V1 MDR tox,KB-3-1 tox,hERG WT inh
COc1ccc(CCNc2nc3c(c(=O)n(C)c(=O)n3C)n2C)cc1OC,31,-3%,6%,15µM*,i,13
COc1cc(-c2nc3c(c(C)nn3-c3ccccc3)c3cc(OC)c(OC)cc23)ccc1O,-8,16%,13µM*,?,?,-8
CC(C)c1cccc(NC(=O)COC(=O)c2ccccc2OCc2cccc(Br)c2)c1,.,.,.,i,?,.
COc1ccc(C(C)=O)cc1CSc1nnc(Nc2ccccc2C)s1,-117*,?,10%,i,?,17
O=C(NCc1ccccc1)c1ccc2c(=O)n(CC3CCCO3)c(=S)[nH]c2c1 (stereo not drawn),1,-1%,6%,i,i,-6
CCn1c(C)cc(/C=C2\SC(=O)N(CC(=O)Nc3ccc(C)c(C)c3)C2=O)c1C,-6,0%,?,i,i,3
CN(CC1CCCN(CCc2ccc(Cl)cc2)C1)C(=O)CC(F)(F)F (stereo not drawn),-12,5.8µM*,17%,i,i,23
CCCCN(C(=O)Nc1ccccc1)C1CCS(=O)(=O)C1 (stereo not drawn),-10,0%,-8%,i,?,-3
Cc1ccc(-n2cccc2/C=C2/C(=N)N3C(=NC2=O)SN=C3S(C)(=O)=O)cc1,-5,-3%,16µM*,i,i,-7
CCC(C)(C)NC(=O)C(c1ccccn1)N(C(=O)c1csnn1)c1ccc(C)c(C)c1 (stereo not drawn),5,134%[1.84 µM],4%,i,i,4
O=[N+]([O-])c1ccc(Oc2cccc3cccnc23)c([N+](=O)[O-])c1,-22,?,21µM*,21µM*,i,-3
CN1CCN(CCCNC(=O)c2ccc(/C=C3\Sc4ccccc4N(Cc4ccc(F)cc4)C3=O)cc2)CC1,4,?,18µM*,i,i,11
Cc1ccc(CN(Cc2cccnc2)C(=O)CN2C(=O)COc3ccccc32)o1,-7,-3%,0%,i,i,-17
COc1ccc(NC(=S)N2CCCCCC2)cc1OC,1,2%,-1%,i,i,9
Cn1c(CN2CCCCC2)nc2cc(NC(=O)c3ccccc3)ccc21,-20,5%,-5%,8.2µM*,i,4
Cc1ccc(Cn2c(C(=O)NCCCN3CCOCC3)cc3sccc32)cc1,5,-7%,-1%,4.6µM*,i,32
CCOC(=O)c1cc(NC(=O)C2CCCO2)cc(C(=O)OCC)c1 (stereo not drawn),11,-11%,1%,13µM*,i,-12
CC1CCN(CCc2nc3cc(NC(=O)COc4ccc([N+](=O)[O-])cc4)ccc3n2C)CC1,?,21µM*,?,i,?,1
CCC(C)C(NC(=O)CCC(=O)OCC(=O)[C@@]1(O)CCC2[C@@H]3CCC4=CC(=O)C=C[C@]4(C)C3[C@@H](O)C[C@@]21C)C(=O)O (stereo partly drawn),8,-1%,-17%,i,i,-12
C[C@@H]1c2ccccc2N2C[C@H](Cc3ccc(C(=O)c4ccccc4)cc3)C[C@@H]12,-1,.,.,?,i,-10
COc1ccc(S(=O)(=O)N2CCCN(CC(=O)Nc3ccc(OC)cc3OC)CC2)cc1,.,.,.,i,i,.
O=C(NNC(=O)c1cccc2ccccc12)c1ccc(-c2ccccc2)cc1,8,-1%,?,?,?,3
Cc1ccc(N2C(=O)CSC23C(=O)N(CC(=O)NCc2ccccc2)c2ccccc23)cc1 (stereo not drawn),.,.,.,i,i,.
CNS(=O)(=O)c1cn(CC(=O)N2CCN(c3cccc(C)c3C)CC2)cc1S(=O)(=O)NC,.,.,.,i,i,.
Cc1ccc(Cn2nc(C)c(NC(=O)CCCn3nc([N+](=O)[O-])c(Cl)c3C)c2C)cc1,-8,-11%,4%,?,i,13
SMILES,KCNH2 3.1 block,SW480 rereplic,MCF10A rerep,KB-V1 MDR tox,KB-3-1 tox,hERG WT inh
Cc1ccc(C2C3=C(CC(C)(C)CC3=O)OC3=C2C(=O)CC(C)(C)C3)cc1,-85*,0%,-13%,i,i,1
c1ccc2[nH]c(CN3CCN(c4ncnc5c4oc4ccccc45)CC3)nc2c1,-7,-3%,-4%,i,i,-2
COc1ccc(NC(=O)C2Cc3c(-c4cccc(C(C)=O)c4)ccnc3O2)cc1 (stereo not drawn),.,.,.,?,4.1µM*,.
COc1ccc(OC)c(Nc2c3ccccc3nc3ccccc23)c1,-39,21µM*,21µM*,21µM*,12µM*,1
Cc1c(Cl)cccc1NC(=O)CSc1nccn1C,4,-4%,0%,i,i,-5
CCCN(CCC)Cc1c(C(=O)N/N=C/c2ccc(Br)cc2)nnn1-c1nonc1N,-78*,-12%,?,i,i,12
CN1C/C(=C/c2ccncc2)C(=O)/C(=C/c2ccncc2)C1,9,23µM*,?,i,i,-1
O=C(CSc1nccc(=O)[nH]1)Nc1cc(C(F)(F)F)ccc1N1CCOCC1,24,-2%,-2%,i,i,-2
O=C(Nc1ccnn1C1CCN(Cc2cccnc2)CC1)c1ccccc1Cl,-1,15%,1%,.,.,24
COc1ccc(/C=N/NC(=O)CCSc2nc3ccccc3s2)cc1OC,-12,?,?,i,i,13
COc1ccc2cc(CNCCOCCOCCNCc3ccc4cc(OC)ccc4c3)ccc2c1,.,23%,7.3µM*,9.2µM*,7.3µM*,49
COc1ccc(-c2cn[nH]c2-c2ccc(OC)cc2O)cc1,11,?,18%,i,i,3
COCCCNCCOCCOc1ccc(Cl)cc1C(C)(C)C,-28,?,18µM*,18µM*,i,-1
COC(=O)c1ccc2nc(-c3cccc(Br)c3)c(CC3CCCCC3)n2c1,.,.,.,13µM*,?,.
CCOc1ncccc1C(=O)N1CCN(S(=O)(=O)c2ccccc2)CC1,5,-2%,-1%,i,i,-1
CCOC(=O)C(NC(C)=O)(N1CCc2ccccc2C1)C(F)(F)F (stereo not drawn),7,-7%,-3%,i,i,-6
COc1ccc(S(=O)(=O)NCC2CCCN(C(=O)CC3CCCC3)C2)cc1 (stereo not drawn),10,?,?,?,i,.
CC(=O)c1cccc(NC(=O)c2cccc(N3C(=O)c4ccccc4C3=O)c2)c1,13,-7%,13%,i,i,15
O=C(CN1CCN(C(=O)c2ccccc2)CC1)Nc1ncc(Br)cc1Br,-85*,-2%,-3%,i,i,-20
